About 750 (31%) of roughly 2,400 compounds were called active. This is one part of the list. A number with no mark means an inactive call.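 The calls were made as follows: active = median signal gain over dofetilide-blocked control wells reaching their mean plus 3 SD, so readout 1 at least 0; inactive = the rest.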
molecular target: Voltage-gated inwardly rectifying potassium channel KCNH2 (Homo sapiens) (UniProt Q12809); experiment: modulators restoring hERG flux under dofetilide – cell-based, thallium flux, duplicate retest, dofetilide IC70, confirmation (AID 1835); conditions: hERG cell line, FluxOR thallium flux, dofetilide-blocked; at 10 µM; stronger effect = higher value
Sequence (Q12809 whole entry, looked up): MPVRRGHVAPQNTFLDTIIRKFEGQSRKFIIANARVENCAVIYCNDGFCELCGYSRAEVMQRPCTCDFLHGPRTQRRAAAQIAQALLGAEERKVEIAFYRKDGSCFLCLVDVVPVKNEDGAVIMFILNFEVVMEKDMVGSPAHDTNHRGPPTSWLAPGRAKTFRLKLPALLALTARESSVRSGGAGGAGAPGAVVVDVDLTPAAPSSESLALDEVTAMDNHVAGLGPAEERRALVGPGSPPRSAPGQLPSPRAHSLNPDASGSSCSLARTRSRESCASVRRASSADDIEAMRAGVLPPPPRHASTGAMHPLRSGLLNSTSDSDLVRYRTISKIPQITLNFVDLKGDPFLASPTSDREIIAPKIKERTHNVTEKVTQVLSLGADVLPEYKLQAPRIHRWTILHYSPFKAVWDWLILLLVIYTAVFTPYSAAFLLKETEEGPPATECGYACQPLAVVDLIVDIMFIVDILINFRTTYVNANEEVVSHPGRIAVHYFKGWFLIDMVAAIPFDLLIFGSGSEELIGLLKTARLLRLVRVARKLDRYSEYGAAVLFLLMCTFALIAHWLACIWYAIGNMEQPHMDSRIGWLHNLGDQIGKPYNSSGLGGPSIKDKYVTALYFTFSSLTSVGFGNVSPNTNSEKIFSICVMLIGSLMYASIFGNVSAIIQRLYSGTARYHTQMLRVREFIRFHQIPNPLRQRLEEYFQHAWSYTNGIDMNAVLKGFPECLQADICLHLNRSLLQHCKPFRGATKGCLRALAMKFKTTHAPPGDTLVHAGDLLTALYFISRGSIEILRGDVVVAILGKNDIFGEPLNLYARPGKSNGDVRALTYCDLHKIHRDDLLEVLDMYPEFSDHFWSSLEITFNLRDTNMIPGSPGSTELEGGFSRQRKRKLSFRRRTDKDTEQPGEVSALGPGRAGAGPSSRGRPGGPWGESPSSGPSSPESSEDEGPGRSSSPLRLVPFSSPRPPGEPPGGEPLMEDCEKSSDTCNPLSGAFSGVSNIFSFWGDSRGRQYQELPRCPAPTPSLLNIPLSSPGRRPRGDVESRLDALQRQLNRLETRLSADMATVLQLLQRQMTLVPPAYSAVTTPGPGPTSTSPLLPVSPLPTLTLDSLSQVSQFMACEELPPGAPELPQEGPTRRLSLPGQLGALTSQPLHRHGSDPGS

Compound	activity increase over dofetilide control, less the hit threshold
CCOC(=O)/C(C)=N/NC(=O)c1ccc([N+](=O)[O-])cc1	17% (active)
COCCNC(=O)CN(C(=O)c1ccc(N2CCCC2)nc1)c1ccccc1	-15%
Cc1ccc(C(=O)N/N=C(/CC(=O)c2cccs2)C(F)(F)F)cc1	3% (active)
CNc1nc(N)nc(OC(C(F)(F)F)C(F)(F)F)n1	-24%
COc1ccc(C(=O)c2oc3ccccc3c2N)cc1	-12%
Cc1ccc(CS(=O)(=O)c2ncc(Cl)c(C(=O)Nc3nnc(C)s3)n2)cc1	-19%
Cc1ccc2[nH]c3c(c2c1)CNCC3	-15%
CCc1cccc(C)c1NC(=O)C1=C(C(=O)O)CCCC1	-14%
CCOC(=O)C1=C(O)c2ccccc2C(=O)/C1=C\c1ccc(CC)cc1	28% (active)
Cc1csc2c(N3CCCCC3)ncnc12	-8%
CCOC(=O)C1=C(c2ccccc2)NC(=O)NC1c1ccc(O)c(Cl)c1 (stereo unspecified)	5% (active)
O=C(NC(=S)N1CCCc2ccccc21)c1ccccc1	-18%
Cc1csc2ncc(C(=O)N3c4ccccc4CC3C)c(=O)n12 (stereo unspecified)	-2%
O=C(CN1C(=O)S/C(=C\c2cccs2)C1=O)Nc1ccc(O)c(C(=O)O)c1	-3%
Brc1ccc(C2=CC(c3ccco3)n3nnnc3N2)cc1 (stereo unspecified)	-13%
O=C(OCc1ccc([N+](=O)[O-])cc1)c1cc2ccccc2oc1=O	-25%
Oc1ccc(N=Nc2ccc3c(c2)OCCO3)c2ncccc12	-4%
Cc1ccccc1OC(=O)n1c(=S)oc2cc(Cl)ccc21	-1%
O=C(Nc1cccc(Br)c1)C1CCCC1	-11%
CCCCNC(=O)N1CCCC(C(=O)c2cc(C)c(OC)c(C)c2)C1 (stereo unspecified)	-22%
COC(=O)Cn1c(=NC(=O)c2sc3ccccc3c2Cl)sc2cc(S(N)(=O)=O)ccc21	-2%
COc1ccc(/C=C2\SC(=N)N(c3nccs3)C2=O)cc1OC	30% (active)
CCCCOC(=O)c1ccc(NC(=S)NC(=O)c2c(Br)c(C)nn2C)cc1	38% (active)
CC(CCc1ccccc1)NC(=S)NC(=O)c1ccco1 (stereo unspecified)	28% (active)
Cc1ccc(N=C2NC(=O)/C(=C/c3cccs3)S2)cc1C	0%
CCOC(=O)C1CCCN(C(=S)NC(=O)/C=C/c2ccc(F)cc2)C1 (stereo unspecified)	-6%

Compound	activity increase over dofetilide control, less the hit threshold
Nc1nc2n(n1)C1(CCCCC1)C1=C(CCCC1)N2	-26%
N/C(=N\OS(=O)(=O)c1cccc([N+](=O)[O-])c1)c1ccncc1	1% (active)
O=C(NC(=S)NC1CCCc2ccccc21)c1ccco1 (stereo unspecified)	13% (active)
CC(C)c1ccc(CNc2nc3nc4c(c(=O)n3[nH]2)CCC4)cc1	-6%
CC(C)CC(=O)Nc1nc(=S)ss1	-11%
CS(=O)(=O)Nc1cccc(-c2cn3ccccc3n2)c1	-13%
N#Cc1ccccc1OCCN1C(=O)c2ccccc2C1=O	-4%
O=C1c2ccccc2NC(c2ccc(Br)s2)N1O (stereo unspecified)	41% (active)
O=C(O)c1ccc(CNC(=O)C23CC4CC(CC(C4)C2)C3)cc1	-3%
CCOC(=O)N1CCN(C(=O)COC(=O)c2cc(Cl)c(O)c(Cl)c2)CC1	5% (active)
CCOC(=O)c1sc(NC(=O)c2ccccc2C(=O)O)c(C(=O)OCC)c1C	-4%
C=CCc1cccc(C2Nc3ccccc3C(=O)N2O)c1O (stereo unspecified)	1% (active)
CC(C)OC(=O)C1CC(C)(O)C(=O)C(C(=O)OC(C)C)C1c1ccc([N+](=O)[O-])cc1 (stereo unspecified)	-22%
COc1cccc(C(=O)/C=C/Nc2ccc(S(=O)(=O)Nc3cnc4ccccc4n3)cc2)c1	-22%
CCOC(=O)c1n[nH]n2c1nc(=S)c1ccccc12	46% (active)
O=C(COC(=O)C1CCC(=O)N1)Nc1cc(Cl)ccc1Cl (stereo unspecified)	-13%
CC(C1CC2CCC1C2)n1c(-c2cccs2)n[nH]c1=S (stereo unspecified)	-4%
Cc1ccccc1NC1=NC(=S)N(c2ccccc2)C12CCCCC2	22% (active)
Oc1c(Cl)cc(CN2CCCCC2)c2cccnc12	-6%
Cc1cc(C)nc(SCc2nnc(SCC(=O)Nc3nc(-c4ccccc4)cs3)n2-c2ccccc2)n1	-19%
CC(C)CCNC(=O)CCc1nnc(Cc2c[nH]c3ccccc23)o1	-9%
CC(C)NC(=O)Nc1n[nH]c(Nc2ccc(Cl)cc2)n1	-1%
COc1ccc(/C=C/C(=O)Nc2ccccc2C(=O)O)cc1OC	18% (active)
O=C(NC(=S)Nc1nc(-c2cccc([N+](=O)[O-])c2)cs1)c1ccccc1Cl	-1%
Cc1ccc2cc(CN(CCCN(C)C)C(=S)NCc3ccccc3)c(=O)[nH]c2c1C	-19%
O=C1NC2(CCCCCC2)C(=O)N1Cc1ccccc1	-2%

Compound	activity increase over dofetilide control, less the hit threshold
O=C1CC(c2ccccc2)c2cccc(F)c21 (stereo unspecified)	-22%
O=C(O)c1sccc1OCc1ccccc1	-8%
C=C(C)Cc1c(C)nc(-c2ccccc2)[nH]c1=O	-19%
C=CCn1c(SCC(=O)Nc2cccc(C)c2)nnc1-c1cnccn1	-18%
COC(=O)c1ccc(NN=Nc2ccc(C)cc2)cc1	-6%
CCC(C)(C(=O)NC1CCCC1)N(Cc1ccco1)C(=O)c1ccccn1 (stereo unspecified)	-13%
CN(Cc1cccc(C(F)(F)F)c1)Cc1nc(-c2cnccn2)no1	-8%
N=c1sccn1CC(=O)Nc1ccccc1Cc1ccccc1	-7%
O=C(COc1ccccc1)Nc1ccc(F)cc1	-27%
CCc1cc2cc(C)cc(C)c2[nH]c1=S	14% (active)
CN1/C(=C/C=C(C#N)C#N)C=Cc2ccccc21	66% (active)
CO/N=C(\CCC(=O)O)c1cccs1	-20%
COc1cccc2sc(Nc3nnc(-c4ccccc4Cl)o3)nc12	16% (active)
C/C(=C\C(=O)c1ccncc1)Nc1ccccc1O	-7%
O=C(C1CC1)N1N=C(c2ccccc2)CC1(O)C(F)(F)C(F)(F)F (stereo unspecified)	-11%
CC1Cc2ccccc2N1C(=S)NC(=O)c1ccco1 (stereo unspecified)	6% (active)
CCc1ccc(C(C)NC(=O)c2ccc(F)cc2)cc1 (stereo unspecified)	4% (active)
COCCn1c(SCC(=O)Nc2cc(C)cc(C)c2)nc2ccccc2c1=O	-9%
Cc1ccc(-c2nnn(CC(=O)N(CC3CCCO3)C(C(=O)NC3CCCC3)c3ccc(O)cc3)n2)o1 (stereo unspecified)	-7%
CCCCNC1=CC(=O)C(=O)c2ccccc21	-9%
S=c1nc(C2CCCCC2)[nH]c2ccccc12	4% (active)
O=C(NC(=S)Nc1ccccc1N1CCCC1)c1ccccc1Br	-2%
O=C(CSc1cccc2cccnc12)N/N=C/c1cccnc1	-19%
c1ccc(-c2ccnc3nc(N4CCN(c5ccccc5)CC4)nn23)cc1	-35%
O=[N+]([O-])c1ccccc1OCCNCc1ccccc1	9% (active)
Cc1ccc(-c2c(=O)n(O)c3ccccc3[n+]2[O-])cc1	52% (active)

Compound	activity increase over dofetilide control, less the hit threshold
O=c1oc2ccccc2c(Cl)c1CN1CCCCC1	2% (active)
Fc1ccc(-n2cc(-c3ccccc3)c3c(=S)nc[nH]c32)cc1	-1%
O=C(NC(=S)N(CCO)Cc1ccccc1)c1cc(Br)ccc1Cl	7% (active)
O=C(COc1ccc2ccccc2c1)Nc1ccc(Br)cc1C(=O)O	-10%
CC1=NN(c2ccccc2)C(=O)/C1=C/c1ccc(-c2ccc(C)c(C(=O)O)c2)o1	-18%
O=C(O)CCCN1C(=O)C2C3c4ccccc4C(c4ccccc43)[C@@H]2C1=O (stereo partly specified)	-15%
CCN1C(=O)c2cccc3c(S(=O)(=O)NCC4CCCO4)ccc1c23 (stereo unspecified)	-22%
Cc1cccc(NC(=O)COc2coc(CN3CCN(c4ccccc4)CC3)cc2=O)c1	-18%
COc1ccccc1CNC(=O)COC(=O)c1ccccn1	-13%
CCNC(=S)Nc1scc(-c2ccccc2)c1C(=O)OCC	5% (active)
Cc1ccccc1C(=O)NC(=S)Nc1sc2c(c1C#N)CCC(C)C2 (stereo unspecified)	-13%
O=C(Nc1ncc(Cc2ccc(C(F)(F)F)cc2)s1)c1ccc(-c2cccc([N+](=O)[O-])c2)o1	-14%
COc1ccc(C(=O)CC(=O)C(=O)Nc2ccc(C)c(C)c2)cc1	-3%
O=C(NC(=S)N(Cc1ccccc1)Cc1ccccc1)c1ccccc1F	32% (active)
Cn1nnnc1SCC(=O)Nc1ccccn1	4% (active)
C=CCn1c(-c2cc(-c3ccc(C)cc3)nc3ccccc23)n[nH]c1=S	-16%
O=C1N2CCSC2=NC1(NS(=O)(=O)c1ccccc1)C(F)(F)F (stereo unspecified)	5% (active)
CCOC(=O)C1CCN(C(=O)COC(=O)c2nn(C)c(=O)c3ccccc23)CC1	-23%
Cc1cc(C)c(S(=O)(=O)NCc2ccccn2)c(C)c1	-6%
Nc1nonc1C(=O)N1CCCC1	-9%
CCCCC(CC)CNC(=O)Cn1c(=S)[nH]c2ncccc2c1=O (stereo unspecified)	-12%
CCOC(=O)c1c(C)[nH]c(=S)c(C#N)c1-c1ccc(Cl)cc1	-5%
CSCC[C@H](NC(=O)Nc1ccc(C)cc1C)C(=O)O	-8%

From PubChem BioAssay AID1835 (Johns Hopkins Ion Channel Center, 2009)
